12-hLO inh: qHTS Assay for Inhibitors of 12-hLO (12-human lipoxygenase); Polyunsaturated fatty acid lipoxygenase ALOX12 (Homo sapiens), P18054; purified 12-hLO, xylenol orange hydroperoxide absorbance; Potency, µM (doses to about 57.1 µM), inactives show at the top dose activity change, negative = inhibition, actives largely listed as inhibitors; hit rate 0.12% among 150,000; active = well fitted inhibition curve with a large enough effect; inconclusive = small, poorly fitted or top-dose-only effect; also: potency is read from the fitted curve at half-maximal effect; nearly all actives have a fitted effect of over 55% in size
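Xylenol orange chromogenic assay: hydroperoxide from 12hLO oxidises Fe(II), giving red-shifted Fe(III)-XO absorbance. Conditions: 150 nM enzyme, 40 uM arachidonic acid, 25 mM Hepes pH 7.0, 0.01% Triton X-100, 30 min, room temperature.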
PNC assembly inh: High Content Assay for Compounds that inhibit the Assembly of the Perinucleolar Compartment. PC3M PTB-GFP, PNC prevalence imaging, 16 h; hits give low values. activity change (PNC), negative = inhibition, % at 10 µM. hit rate 3.1% among 140,000. AID 2417, 2010;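 active = readout at or below -70, meaning at least 70% loss of cells showing the perinucleolar compartment, a nuclear body marking cancer cells; inconclusive = readout between -30 and a set limit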;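 also: plate controls were DMSO wells for no effect and camptothecin positive control wells for full effect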
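PC3M cells stably expressing PTB-GFP, 750–1000 cells/well, treated 16 h at 37 °C with compound (23 nl of library stock), in duplicate. After paraformaldehyde fixation and Hoechst stain, imaged at 20x; PNC prevalence scored by image analysis.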
LMNA splice mod: qHTS Assay for Modulators of Lamin A Splicing | Potency, µM (titrated, usually from 46.1 µM), inactives show at the highest dose ratio change, negative = inhibition, hits mostly inhibitors | hit rate 0.01% among 200,000 | HeLa LMNA splicing GFP/RFP minigene ratio, 48 h; active = well fitted inhibition curve with a large enough effect in the signal ratio, with a control signal flat, not every such curve was filed as active; inconclusive = small, poorly fitted or top-dose-only effect, or effect the other way, or a change in a side signal; the % refers to the signal ratio; also: potency is read from the fitted curve at half-maximal effect
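Read-out is the ratio of GFP to DsRed2 object intensity, acquired by 488 nm laser-scanning cytometry on HeLa lamin A-EGFP minigene reporter cells. Compound incubation 48 hrs at 37 °C in Opti-MEM with 2% FBS; DMSO 0.5% final.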
ALDH1A1 inh: qHTS Assay for Inhibitors of Aldehyde Dehydrogenase 1 (ALDH1A1); Aldehyde dehydrogenase 1A1 (Homo sapiens), P00352; Purified ALDH1A1, NADH fluorescence, propionaldehyde substrate; hit rate 7.3% among 220,000; Potency, µM (titrated, usually from 75.3 µM), inactives show at the top dose activity, negative = inhibition, hits mostly inhibitors; AID 1030, 2008;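 also: potency is read from the fitted curve at half-maximal effect; plate controls were no enzyme wells and a reference inhibitor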
Target sequence (P00352 whole entry, looked up): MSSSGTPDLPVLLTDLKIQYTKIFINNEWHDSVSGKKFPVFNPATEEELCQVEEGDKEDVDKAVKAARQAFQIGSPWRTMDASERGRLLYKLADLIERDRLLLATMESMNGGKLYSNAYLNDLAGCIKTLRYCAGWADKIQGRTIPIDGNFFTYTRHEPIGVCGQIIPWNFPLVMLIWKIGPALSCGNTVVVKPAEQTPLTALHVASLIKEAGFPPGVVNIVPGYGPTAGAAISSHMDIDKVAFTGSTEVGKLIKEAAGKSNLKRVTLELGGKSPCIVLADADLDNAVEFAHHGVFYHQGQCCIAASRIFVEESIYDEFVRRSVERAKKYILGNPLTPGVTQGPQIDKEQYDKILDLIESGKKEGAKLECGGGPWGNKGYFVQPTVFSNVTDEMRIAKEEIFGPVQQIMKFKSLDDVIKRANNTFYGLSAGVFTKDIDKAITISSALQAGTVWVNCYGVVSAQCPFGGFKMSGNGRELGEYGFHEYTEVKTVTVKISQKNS
HPGD inh: qHTS Assay for Inhibitors of HPGD (15-Hydroxyprostaglandin Dehydrogenase) | hit rate 4.3% among 150,000 | purified HPGD, NADH fluorescence kinetic, PGE2 substrate | 15-hydroxyprostaglandin dehydrogenase [NAD(+)] (Homo sapiens), P15428 | Potency, µM, for the others: at the highest dose activity change, negative = inhibition, usual class: inhibitors | AID 894, 2007; also: potency is read from the fitted curve at half-maximal effect
Target sequence (P15428 whole entry, looked up): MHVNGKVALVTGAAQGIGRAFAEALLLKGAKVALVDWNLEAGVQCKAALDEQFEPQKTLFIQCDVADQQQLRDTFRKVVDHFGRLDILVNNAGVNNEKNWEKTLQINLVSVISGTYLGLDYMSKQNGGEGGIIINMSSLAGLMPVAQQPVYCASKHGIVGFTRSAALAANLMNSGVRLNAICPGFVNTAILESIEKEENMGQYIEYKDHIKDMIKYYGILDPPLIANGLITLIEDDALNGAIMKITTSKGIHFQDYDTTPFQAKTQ
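20 nM HPGD preincubated 15 min at room temperature with compound in 50 mM Tris-HCl pH 8, 0.01% Tween 20. Started with 1 mM NAD+ and 30 uM prostaglandin E2; NADH fluorescence (360/450 nm) read 5 times over 30-s intervals, last minus first.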
Active calls of the source: *; ? = inconclusive; . = not tested or not shown; [ ] = dose if it differs, or a comment. An excerpt weighted towards active compounds, which were near 10% of everything screened. Unless noted, calls follow the shape of the dose curve; as a rule, active = well fitted inhibition curve with a large enough effect (not every such curve was filed as active); inconclusive = small, poorly fitted or top-dose-only effect, or another doubt; inactive = no such curve, though single readings can be large or run the other way. Unless noted, % is scaled to controls: 0 for no effect and ±100 for the full control effect.

SMILES | 12-hLO inh | PNC assembly inh | LMNA splice mod | ALDH1A1 inh | HPGD inh
COC(=O)COc1ccc(NC(=O)C2CCCO2)cc1 (stereo unspecified) | 0.4% | -14.7 | -5.4% | ? | 15.8µM*
O=C1CC(SCc2nc3ccccc3[nH]2)C(=O)N1c1cccc(F)c1 (stereo unspecified) | -11.5% | 16.4 | 20.7% | 12.6µM* | -19.4%
O=C(c1ccc2ccccc2c1)C1CCCN(S(=O)(=O)c2cccnc2)C1 (stereo unspecified) | . | . | ? | 25.1µM* | .
COc1ccc(CCNC(=O)c2cc(=O)[nH]c3ccc(Br)cc23)cc1OC | 1.8% | -112.6* | -2.4% | 5.7% | -7.8%
Cc1ccc(-c2nc(N)n(C(=O)c3ccco3)n2)cc1 | . | . | 3.4%[46 µM] | ? | .
Cc1ccc(-n2c(C)cc(/C=N/NC(=O)c3ccncc3)c2C)c(C)c1 | -9.5% | -20.9 | ? | 12.6µM* | -14.7%
COC(=O)c1cccc(NC(=S)NCCC2=CCCCC2)c1 | ? | 40.0 | ? | 28.2µM* | ?
CC(C)(C)NS(=O)(=O)c1ccc(OCC(=O)NCCC2=CCCCC2)cc1 | 1.9% | ? | -1.5% | -3.4% | 1.6%
CC(C)CCN1CCc2nc(-c3ccccc3)c3c(c2C1)COC(C)C3 (stereo unspecified) | . | . | . | -16.6%[13.5 µM] | .
CN1/C(=C\C(=O)c2ccco2)C(C)(C)c2ccccc21 | -16.5% | -27.2 | ? | ? | -22.0%
COc1cc(C2=NOC(C(=O)NCc3cccs3)C2)cc(OC)c1OC (stereo unspecified) | 10.2% | -104.2* | -11.6% | -10.2% | -20.2%
CCOC(=O)c1sc(=S)n(-c2ccc(Cl)cc2)c1SC | -3.2% | 55.5 | 12.3% | -16.4% | -21.1%
CC(C)NS(=O)(=O)c1ccc2nc(NC(=O)c3cncc(Br)c3)sc2c1 | . | . | -6.2%[46 µM] | . | .
O=C(CCC(=O)CCN1CCCCC1)CCN1CCCCC1 | -4.4% | ? | 6.2% | 0.631µM* | -4.0%
COc1ccc(-c2nc3c(c4c2C[C@H](c2ccccc2)OC4)CN(C(=O)NCc2ccco2)CC3)c(C)c1 | -3.3%[11.4 µM] | . | ? | 1.78µM* | -6.1%
CCn1c(SCC(=O)c2ccc(C)cc2)nnc1-c1ccoc1C | -2.7% | 0.7 | -4.5% | ? | 31.6µM*
CC1CCCN(C(=O)c2ccc(CNc3c(N4CCCCC4)c(=O)c3=O)cc2)C1 (stereo unspecified) | -0.4% | 6.6 | -13.3% | ? | 0.282µM*
COc1cc(C(=O)CSc2nnc(-c3ccc(O)cc3)n2CC2CCCO2)ccc1NC(C)=O (stereo unspecified) | -5.8% | ? | 10.2% | ? | -4.2%
COc1ccccc1-c1ccc(SCc2ccccc2)nn1 | . | . | 5.0%[46 µM] | 1.7% | .
O=C(CCCCCN1C(=O)c2ccccc2C1=O)Nc1ccc(F)cc1 | 3.5% | -100.0* | -12.0% | ? | 17.8µM*
CC1CCN(S(=O)(=O)c2ccc3c(c2)N(CC(=O)NCc2ccccc2Cl)C(=O)CS3)CC1 | . | . | -0.4%[46 µM] | . | .
O=C1CCC(=O)N1c1cccc(OS(=O)(=O)c2ccccc2)c1 | 1.6% | ? | ? | 0.355µM* | -6.2%
CCC(C)[C@H](Nc1nc(-c2ccccc2)nc2c1oc1ccccc12)C(=O)O (stereo partly specified) | 2.8% | 76.0 | 1.4%[0.0737 µM] | 0.794µM* | -6.1%
CCN(CC)S(=O)(=O)c1cccc(-c2n[nH]c(=S)n2/N=C/c2ccc(OC)cc2)c1 | -6.4% | 17.2 | ? | ? | 15.8µM*
CC(C)C[C@@H](CN(C)N=O)N(C[C@H](Cc1ccccc1)N(CCc1ccccc1)N=O)N=O | . | . | . | 8.91µM* | .
SMILES | 12-hLO inh | PNC assembly inh | LMNA splice mod | ALDH1A1 inh | HPGD inh
CC1CC(C)CN(CCOCCSc2ccccc2)C1 (stereo unspecified) | -8.8% | ? | ? | 14.1µM* | 0.6%
O=[N+]([O-])c1ccc(O)c(N=Cc2sc3ccccc3c2O)c1 | -3.9% | 15.2 | -7.5% | ? | 14.1µM*
COc1ccc(NC(=O)CSc2nnc(-c3ccccc3Cl)n2Cc2ccco2)c(OC)c1 | -8.4% | 10.7 | -10.7% | 14.1µM* | .
O=C(NCc1cccs1)c1ccc(N2CCCCC2)nc1 | 3.0% | -11.8 | 3.7% | 12.6µM* | 15.8µM*
COc1ccc(CC(=O)Nc2ccc(-c3noc(-c4cc(OC)c(OC)c(OC)c4)n3)cc2)cc1 | -5.4% | -100.0* | -6.3% | -5.8% | ?
COc1cccc(Cn2c(=O)cnc3cnc(Nc4ccccc4)nc32)c1 | . | . | ? | 5.9% | .
Cc1sc2nc(SC3CCOC3=O)n(Cc3ccccc3)c(=O)c2c1C (stereo unspecified) | . | . | 1.5%[46 µM] | 15.8µM* | .
Cc1c(C(=O)NC(=S)Nc2ccc(NC(=O)c3cccs3)cc2)oc2ccccc12 | ? | ? | 11.4% | 1.26µM* | 2.82µM*
COc1ccc(CNc2cc(C)ccc2C)c(OC)c1OC | -4.5% | 1.5 | ? | ? | -21.7%
CCCC(=O)OCc1cnc(C)c2oc(=O)c(C(=O)Nc3ccc(F)cc3C)cc12 | . | . | -0.3%[46 µM] | . | .
Cc1nc(NC2CCCCC2)c2nc(-c3ccccc3)n(CCCN3CCOCC3)c2n1 | 2.2% | . | . | ? | ?
O=C(NCc1ccccc1Cl)c1cnn2cccnc12 | 4.4% | 3.6 | -9.6% | -6.4% | -21.7%
CSCCC(NS(=O)(=O)c1ccc2c(c1)oc(=O)n2C)C(=O)NCc1ccc(Cl)cc1 (stereo unspecified) | . | . | -1.2%[46 µM] | . | .
Cc1ccc(O)c(-c2cc(-c3ccccc3[N+](=O)[O-])[nH]n2)c1 | -10.1% | 4.1 | ? | 11.1% | 4.47µM*
O=S(=O)(Nc1ccc2nc(-c3ccc(F)cc3)oc2c1)c1ccccc1 | . | . | -7.8%[46 µM] | . | .
Cc1ccccc1OCc1nc2ccccc2c(=O)n1/N=C/c1c[nH]c2ccccc12 | 2.3% | -123.3* | ? | 0.6% | -3.4%
CCc1ccc(C(=O)NCc2cccs2)s1 | 3.9% | ? | -2.2% | 5.2% | 17.8µM*
CCOC(=O)C1CCN(c2nc3ccccc3nc2C(C#N)C(=O)NCCc2ccccc2)CC1 (stereo unspecified) | ? | 22.3 | ? | ? | 17.8µM*
COc1ccc(O[C@H]2C=C[C@@H](c3ccccc3)O[C@H]2COC(=O)CC/C(C)=N\OC[C@@H](O)COCc2ccco2)cc1 | . | . | . | -15.1%[13.5 µM] | .
COc1cccc(CNC(=O)c2sc3ncccc3c2-n2c(C)ccc2C)c1OC | . | . | -11.8%[46 µM] | . | .
CN(C)c1ccc(CNC(=O)c2ccccc2NC(=O)c2nsc3ccccc23)cc1 | . | . | 1.8%[46 µM] | . | .
COC(=O)c1ccc(-n2c(/C=C\c3cccc(Br)c3)nc3ccccc3c2=O)cc1 | . | . | -9.3%[46 µM] | . | .
C=CCSc1nc2c(c(=O)[nH]c(=O)n2C)n1Cc1ccc(C)cc1 | 2.2% | ? | -13.6% | -10.9% | 25.1µM*
O=C(O)c1cccnc1SC1CC(=O)N(CCc2ccccc2)C1=O (stereo unspecified) | 0.4% | 14.7 | -1.8% | -6.0% | -17.3%

Assay outcomes from PubChem.
